Assay results taken from PubChem BioAssay (NCATS).
Where “and” joins values, the source holds several entries; their conditions need not be identical. Identical values can stand only once. Records with an inconclusive call do not appear. Calls of active or inactive are those of the source. Unless noted, calls come from the whole dose curve; as a rule, active = well fitted curve in the direction sought with a large enough effect; inconclusive = small, poorly fitted or top-dose-only effect, or another doubt; inactive = no such curve, though single readings can be large; an effect the other way counts as inactive or inconclusive.

What was measured:
[1] = Cell Viability - Hek293 (AID 427;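 active = compounds whose dose-response curve shows a full or clear partial loss of cell viability, called from curve shape rather than a numeric limit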;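 note: potency is the fitted concentration of half-maximal effect; cells exposed to compound for 40 hours at 37 °C before reading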); details: qHTS
Outline: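 qHTS, human embryonic kidney (adenovirus-transformed) cells; 40 hr cpd, 37 °C; CellTiter-Glo ATP luminescence. Norm: DMSO = 0, 100 uM tamoxifen = 100% inhibition. Hill-fit AC50.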

[2] = Cell Viability - SK-N-SH (AID 435; calls by dose curve; note: potency is the fitted concentration of half-maximal effect); details: SK-N-SH neuroblastoma cell viability qHTS
Outline: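 qHTS cytotoxicity: CellTiter-Glo ATP luminescence after 40 h compound exposure of human neuroblastoma SK-N-SH cells at 37 °C. AC50 derived by Hill-equation fitting, with DMSO as basal and 100 uM tamoxifen as full inhibition.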

[3] = Cell Viability - N2a (AID 540); details: N2a mouse neuroblastoma cell viability; activity change, negative = cytotoxicity: at 92.2 µM (top of the series);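 note: plate controls were DMSO alone for no effect and tamoxifen control for full effect; nearly all actives have a fitted effect of over 45% in size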
Outline: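 Mouse neuroblastoma N2a cells, 1500/well, exposed to compounds 40 h at 37 °C in complete medium. Viability measured as cellular ATP by CellTiter-Glo luminescence; AC50 from Hill fits of concentration-response.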

[4] = Cell Viability - SH-SY5Y (AID 544); details: SH-SY5Y neuroblastoma cell viability; viability change, negative = cytotoxic: at 92.2 µM (top of the series);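 note: 0% = DMSO alone and -100% = 100 µM tamoxifen; nearly all actives have a fitted effect of over 55% in size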
Outline: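 SH-SY5Y human neuroblastoma cells (1500/well) incubated 5 h, then compound-treated 40 h at 37 °C in complete medium. Viability read as intracellular ATP by CellTiter-Glo luminescence after 20 min; AC50 from Hill-equation fits of qHTS concentration-response.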

[5] = Cell Viability - Renal Proximal Tubule (AID 545); details: renal proximal tubule cells viability, primary cells of rat origin; activity change, negative = cytotoxicity: at 91.7 µM (top of the series);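 note: 0% = DMSO only and -100% = 100 µM tamoxifen; nearly all actives have a fitted effect of over 40% in size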
Outline: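 Viability taken as intracellular ATP (CellTiter-Glo luminescence) after 40 hr, 37 °C compound treatment of primary proximal tubule cells from rat kidney, 1000 cells/well; Hill-equation fits of qHTS concentration-response data gave AC50.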

[6] = Cell Viability - LYMP2-001 (AID 921); details: LYMP2-001 lymphoblastoid cell viability; series mostly up to 92.2 µM;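 note: 0% = DMSO only and full inhibition = tetraoctylammonium bromide control wells; nearly all actives have a fitted effect of over 70% in size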
Outline: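 Cellular ATP loss read by luciferase luminescence after 24 h compound exposure at 37 C in complete medium. LYMP2-001 lymphoblastoid cells, 2500/well; qHTS concentration-response data fitted with Hill equation for AC50.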

[7] = Cell Viability - LYMP2-005 (AID 967); details: LYMP2-005 lymphoblastoid cell viability; series mostly up to 92.2 µM;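 note: plate controls were DMSO only for no effect and 92 µM tetraoctylammonium bromide control for full effect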
Outline: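 LYMP2-005 human lymphoblastoid cells (2500/well) were treated with compounds for 24 h at 37 C. Intracellular ATP was then measured by CellTiter-Glo luminescence after 30 min at room temperature. AC50 values came from Hill-equation fits of qHTS concentration-response data.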

[8] = Cell Viability - LYMP2-009 (AID 968); details: LYMP2-009 lymphoblastoid cell viability; series mostly up to 92.2 µM;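 note: 0% = DMSO alone and the full-kill end = tetraoctylammonium bromide at 92 µM; nearly all actives have a fitted effect of over 55% in size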
[9] = Cell Viability - LYMP2-015 (AID 971); details: LYMP2-015 lymphoblastoid cell viability; series mostly up to 92.2 µM;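 note: 0% = DMSO only and full effect = 92 µM tetraoctylammonium bromide; nearly all actives have a fitted effect of over 55% in size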
Outline: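 LYMP2-015 human lymphoblastoid cells (2500/well) in complete medium, compound-treated 24 h at 37 C; viability read as cellular ATP by CellTiter-Glo luminescence after 30 min at room temperature. AC50 from Hill-equation fits of qHTS concentration-response data.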

[10] = Cell Viability - LYMP2-017 (AID 972); details: LYMP2-017 lymphoblastoid cell viability; series mostly up to 92.2 µM; note: % is set by controls: 0 for no effect and ±100 for the full control effect; nearly all actives have a fitted effect of over 55% in size
Outline: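 LYMP2-017 human lymphoblastoid cells (2500/well) settled 5 hr at 37 C, then exposed to compound 24 hr at 37 C in complete medium. Viability taken as intracellular ATP by CellTiter-Glo luminescence after 30 min at RT; AC50 from Hill fits.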

[11] = Cell Viability - LYMP2-019 (AID 973); details: LYMP2-019 lymphoblastoid cell line viability; series mostly up to 92.2 µM
Outline: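 Human lymphoblastoid LYMP2-019 cells (2500/well) preincubated 5 h at 37 C, then treated 24 h at 37 C in complete medium. Viability by CellTiter-Glo ATP luminescence after 30 min at room temperature; AC50 from Hill fits.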

[12] = Cell Viability - LYMP2-010 (AID 981); details: LYMP2-010 lymphoblastoid cell viability, qHTS; series mostly up to 92.2 µM
Outline: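 Human lymphoblastoid LYMP2-010 cells (2500/well) treated 24 h at 37 C in complete medium; viability read as intracellular ATP by CellTiter-Glo luminescence. AC50 from Hill fits of concentration-response data; tetraoctylammonium bromide positive control.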

[13] = qHTS assay for small molecule agonists of retinoid X receptor alpha signaling (AID 588544; calls by dose curve); details: HEK293T RXRa-UAS-bla, beta-lactamase reporter, 18 h; 530 nm emission
[14] = biological target: Retinoic acid receptor RXR-alpha (Homo sapiens) (UniProt P19793); experiment: as above; details: HEK293T RXRa-UAS-bla, beta-lactamase reporter, 18 h; series mostly up to 76.7 µM
[15] = biological target: Thyroid hormone receptor beta (Homo sapiens) (UniProt P10828); experiment: qHTS assay for small molecule agonists of thyroid hormone receptor beta signaling (AID 588545; calls by dose curve;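 note: 0% = DMSO only and 100% = 10 nM T3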); details: TR-UAS-bla GripTite HEK 293, beta-lactamase ratio, agonist mode, 18 h; series mostly up to 76.7 µM
Outline: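 Beta-lactamase reporter activity under TR response element control is measured in HEK 293 cells after 18 hrs compound exposure. Signal is ratiometric CCF4 fluorescence, 460/530 nm.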

[16] = qHTS assay for small molecule disruptors of the mitochondrial membrane potential - 1 hr assay (AID 651754; calls by dose curve; note: nearly all actives have a fitted effect of over 35% in size; note: potency is the fitted concentration of half-maximal effect); details: series mostly up to 92.2 µM
Outline: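 HepG2 cells, attached overnight, were exposed to compound for 1 hr at 37C, then stained 30 min with a potentiometric dye. Ratio of red aggregate (590nm) to green monomer (535nm) fluorescence reports membrane potential; collapse shifts signal toward green.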

[17] = qHTS assay for small molecule disruptors of the mitochondrial membrane potential - 5 hr assay (AID 651755; calls by dose curve; note: nearly all actives have a fitted effect of over 40% in size; note: potency is the fitted concentration of half-maximal effect); details: JC-1-type ratio dye; series mostly up to 92.2 µM
Outline: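 HepG2, 2,000 cells/well, overnight attach; cpd or DMSO 5 hr, 37C/5% CO2; Mito-MPS 30 min 37C; fluor 490/535 + 540/590 nm.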

[18] = qHTS assay for small molecule agonists of the antioxidant response element (ARE) signaling pathway measured by Nrf2-dependant transcriptional activity (AID 720636; active = well fitted curve in the direction sought with a large enough effect in the repeat runs; an effect the other way counts as inactive or inconclusive;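 note: HepG2 cells with an ARE-driven luciferase reporter; % of control where 0% means no effect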); details: ARE-luc HepG2, Nrf2 luciferase reporter, 16 h; series mostly up to 92.4 µM
Outline: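 In HepG2 cells engineered with an Nrf2-responsive luciferase gene, ARE induction was quantified as luminescence after 16 hr compound treatment at 37 C.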

[19] = biological target: Nuclear receptor subfamily 1 group I member 2 (Rattus norvegicus) (UniProt Q9R1A7); experiment: qHTS assay for small molecule activators of the rat pregnane X receptor (rPXR) signaling pathway (AID 651751; call rule not given here; note: 0% is about no effect); details: rPXR reporter cells, luciferase (One-Glo), 24 h
[20] = MultiTox-Fluor Cytotoxicity Assay - LYMP1-002 - Dead Cells (AID 960); details: LYMP1-002 lymphoblastoid cells, dead-cell protease fluorescence; series mostly up to 46.1 µM;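 note: cells exposed to compound for 16 h at 37 °C; 0% = DMSO and 100% = tetraoctylammonium bromide; nearly all actives have a fitted effect of over 60% in size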
Outline: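 Human lymphoblastoid LYMP1-002 cells, 2500/well, treated 16 h at 37 C; dead-cell protease cleavage of bis-AAF-R110 read by fluorescence (485/520); normalized to DMSO and 15 uM tetraoctylammonium bromide; AC50 from Hill fit.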

Nuclear receptor subfamily 1 group I member 2 (Rattus norvegicus), sequence (Q9R1A7 whole entry, looked up): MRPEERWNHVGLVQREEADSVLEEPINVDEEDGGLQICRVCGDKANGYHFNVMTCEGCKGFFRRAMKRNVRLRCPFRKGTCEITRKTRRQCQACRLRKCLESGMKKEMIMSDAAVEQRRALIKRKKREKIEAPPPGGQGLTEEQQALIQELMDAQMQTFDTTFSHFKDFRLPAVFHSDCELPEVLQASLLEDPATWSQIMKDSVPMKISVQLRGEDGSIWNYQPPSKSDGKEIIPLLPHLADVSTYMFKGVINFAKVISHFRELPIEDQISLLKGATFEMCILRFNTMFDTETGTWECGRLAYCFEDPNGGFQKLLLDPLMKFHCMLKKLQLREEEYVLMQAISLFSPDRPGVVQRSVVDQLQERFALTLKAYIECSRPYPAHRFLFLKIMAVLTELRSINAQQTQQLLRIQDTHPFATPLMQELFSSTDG
Thyroid hormone receptor beta (Homo sapiens), sequence (P10828 whole entry, looked up): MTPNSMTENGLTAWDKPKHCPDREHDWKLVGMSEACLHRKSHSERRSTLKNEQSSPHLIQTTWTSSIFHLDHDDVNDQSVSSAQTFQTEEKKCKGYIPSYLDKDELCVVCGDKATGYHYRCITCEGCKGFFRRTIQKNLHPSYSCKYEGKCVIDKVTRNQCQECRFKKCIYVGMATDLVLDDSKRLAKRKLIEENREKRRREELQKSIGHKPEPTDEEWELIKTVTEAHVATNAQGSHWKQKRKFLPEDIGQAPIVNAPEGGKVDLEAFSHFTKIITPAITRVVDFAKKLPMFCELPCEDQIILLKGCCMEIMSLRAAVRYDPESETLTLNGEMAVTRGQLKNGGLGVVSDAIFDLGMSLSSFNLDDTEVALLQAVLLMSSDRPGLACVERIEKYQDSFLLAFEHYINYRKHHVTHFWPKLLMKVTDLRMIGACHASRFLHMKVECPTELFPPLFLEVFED
Retinoic acid receptor RXR-alpha (Homo sapiens), sequence (P19793 whole entry, looked up): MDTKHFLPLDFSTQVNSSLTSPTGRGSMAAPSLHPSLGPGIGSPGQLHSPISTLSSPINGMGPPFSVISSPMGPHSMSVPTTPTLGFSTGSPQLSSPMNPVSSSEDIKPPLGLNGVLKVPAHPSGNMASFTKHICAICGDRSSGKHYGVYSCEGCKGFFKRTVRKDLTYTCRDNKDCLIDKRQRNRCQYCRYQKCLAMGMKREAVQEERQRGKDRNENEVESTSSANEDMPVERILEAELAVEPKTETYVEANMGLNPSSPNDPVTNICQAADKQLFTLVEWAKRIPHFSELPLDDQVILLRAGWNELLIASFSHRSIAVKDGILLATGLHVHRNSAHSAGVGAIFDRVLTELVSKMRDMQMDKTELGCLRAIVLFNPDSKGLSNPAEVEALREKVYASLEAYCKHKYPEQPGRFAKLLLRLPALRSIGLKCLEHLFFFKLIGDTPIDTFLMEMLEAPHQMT

CCCCCCN
inactive: Potency [1] > 92 µM | Potency [2] > 92 µM | activity change, negative = cytotoxicity [3] -7.51% | Potency [4] | Potency [5] | Potency [6] | Potency [7] | Potency [8] | Potency [9] | Potency [10] | Potency [11] | Potency [12] | Potency [14] | Potency [15] | Potency [16] | Potency [17] | Potency [18] | max response [19] -1.94%
-10.9%: max response [13]

Cc1cccnc1
inactive: Potency [1] > 92 µM | Potency [2] > 92 µM | Potency [4] | Potency [5] | Potency [6] | Potency [20] | Potency [7] | Potency [8] | Potency [9] | Potency [10] | Potency [11] | Potency [12] | Potency [14] | Potency [16] | Potency [17] | Potency [18] | max response [19] -3.97%
9.82%: max response [13]

CCCCC(CC)COC(=O)COc1ccc(Cl)cc1Cl (centres undefined)
5.67% and -6.26%: max response [13]
inactive: Potency [1] > 92 µM | Potency [2] > 92 µM | activity change, negative = cytotoxicity [3] 1.51% | Potency [4] | Potency [5] | Potency [6] | Potency [20] | Potency [8] | Potency [9] | Potency [10] | Potency [11] | Potency [12] | Potency [14] | Potency [15] | Potency [16] | Potency [17] | Potency [18] | max response [19] -0.582% and 1.82%

Nc1cc(C(=O)O)c(O)c(S(=O)(=O)O)c1
inactive: Potency [1] > 92 µM | Potency [2] > 92 µM | activity change, negative = cytotoxicity [3] -4.5% | Potency [4] | Potency [5] | Potency [6] | Potency [20] | Potency [7] | Potency [8] | Potency [9] | Potency [10] | Potency [11] | Potency [12] | Potency [14] | Potency [15] | Potency [16] | Potency [17] | Potency [18] | max response [19] 1.39%
11.2%: max response [13]

Nc1cnn([C@@H]2O[C@H](CO)[C@@H](O)[C@H]2O)c(=O)n1
inactive: Potency [1] > 92 µM | Potency [2] > 92 µM | activity change, negative = cytotoxicity [3] 8.82% | Potency [4] | Potency [5] | Potency [6] | Potency [20] | Potency [7] | Potency [8] | Potency [9] | Potency [10] | Potency [11] | Potency [12] | Potency [14] | Potency [15] | Potency [16] | Potency [17] | Potency [18] | max response [19] 3.54%
11.7%: max response [13]

C=Cc1cccc(C)c1
inactive: Potency [1] > 92 µM | Potency [2] > 92 µM | activity change, negative = cytotoxicity [3] -2.59% | Potency [4] | Potency [5] | Potency [6] | Potency [20] | Potency [7] | Potency [8] | Potency [9] | Potency [10] | Potency [11] | Potency [12] | Potency [14] | Potency [15] | Potency [16] | Potency [17] | Potency [18] | max response [19] 3.54%
-15.6%: max response [13]

COc1ccc(C)cc1N
inactive: Potency [1] > 92 µM | Potency [2] > 92 µM | activity change, negative = cytotoxicity [3] -14.1% | Potency [5] | Potency [6] | Potency [20] | Potency [7] | Potency [8] | Potency [9] | Potency [10] | Potency [11] | Potency [12] | Potency [14] | Potency [16] | Potency [17] | Potency [18] | max response [19] 8.96%
-1.98%: max response [13]

CC(/C=C/C=C(C)/C=C/C(=O)O)=C\C=C\C=C(C)\C=C\C=C(C)\C=C\C(=O)O
4.44%: max response [13]
inactive: Potency [1] > 92 µM | Potency [2] > 92 µM | activity change, negative = cytotoxicity [3] -5.79% | Potency [6] | Potency [20] | Potency [8] | Potency [9] | Potency [10] | Potency [11] | Potency [12] | Potency [14] | Potency [16] | Potency [17] | max response [19] 10.8%
active: viability change, negative = cytotoxic [4] -97%

Brc1cc(Oc2cc(Br)c(Br)c(Br)c2Br)c(Br)c(Br)c1Br
inactive: Potency [1] > 92 µM | Potency [2] > 92 µM | activity change, negative = cytotoxicity [3] -25% | Potency [5] | Potency [6] | Potency [20] | Potency [7] | Potency [8] | Potency [9] | Potency [10] | Potency [11] | Potency [12] | Potency [14] | Potency [15] | Potency [16] | Potency [17] | Potency [18] | max response [19] 2.26% and 7.81%
21.6%: max response [13]

c1ccc2ncccc2c1
5.03%: max response [13]
inactive: Potency [1] > 92 µM | Potency [2] > 92 µM | activity change, negative = cytotoxicity [3] -5.79% | Potency [4] | Potency [5] | Potency [6] | Potency [20] | Potency [7] | Potency [8] | Potency [9] | Potency [10] | Potency [11] | Potency [12] | Potency [14] | Potency [15] | Potency [16] | Potency [17] | Potency [18] | max response [19] 5.68%

Nc1ccccc1O
23.5%: max response [13]
active: Potency [16] 15 µM | Potency [17] 23.7 µM
inactive: Potency [1] > 92 µM | Potency [2] > 92 µM | Potency [5] | Potency [20] | Potency [8] | Potency [10] | Potency [11] | Potency [14] | Potency [15] | Potency [18]

Oc1c(Cl)cc(Cl)c(Cl)c1Cl
inactive: Potency [1] > 92 µM | Potency [2] > 92 µM | Potency [5] | Potency [6] | Potency [7] | Potency [8] | Potency [9] | Potency [10] | Potency [11] | Potency [12] | Potency [14] | Potency [15] | Potency [18] | max response [19] -11.7% and -1.19%
active: Potency [16] 42.2 µM | Potency [17] 37.6 µM
23.7% and -14.7%: max response [13]

CCCCOC(=O)COc1ccc(Cl)cc1Cl
inactive: Potency [1] > 92 µM | Potency [2] > 92 µM | activity change, negative = cytotoxicity [3] 7.15% | Potency [4] | Potency [5] | Potency [6] | Potency [20] | Potency [7] | Potency [8] | Potency [9] | Potency [10] | Potency [11] | Potency [12] | Potency [14] | Potency [15] | Potency [16] | Potency [17] | Potency [18] | max response [19] -2.3% and -1.06%
4.2% and -8.56%: max response [13]
